Only some compounds are listed: those with a hit (about 4.6% of all), similar ones and a draw of the others.
TRHR ag – qHTS for Small Molecule Agonists and Allosteric Enhancers of Human TRH Receptor: Primary Screen for Agonists; actives 0.18% (n = 360,000); Thyrotropin-releasing hormone receptor (Homo sapiens), P34981; activation, % at 2 µM; TRHR cells, calcium flux fluo-8, FDSS agonist mode; further: 0% is about no effect
Target sequence (P34981 whole entry, looked up): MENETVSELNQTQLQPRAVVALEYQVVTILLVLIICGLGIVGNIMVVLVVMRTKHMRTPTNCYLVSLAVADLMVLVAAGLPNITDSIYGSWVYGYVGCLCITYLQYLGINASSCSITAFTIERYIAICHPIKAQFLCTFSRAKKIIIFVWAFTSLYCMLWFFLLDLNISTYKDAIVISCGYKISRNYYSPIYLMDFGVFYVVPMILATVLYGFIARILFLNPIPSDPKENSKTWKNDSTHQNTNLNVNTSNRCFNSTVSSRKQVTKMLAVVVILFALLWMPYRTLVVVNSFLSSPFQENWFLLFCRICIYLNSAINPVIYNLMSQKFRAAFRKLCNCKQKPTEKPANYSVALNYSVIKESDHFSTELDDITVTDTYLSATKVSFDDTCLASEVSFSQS
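In this calcium-flux screen, cells bearing human TRHR are dye-loaded with fluo-8, baselined for 10 cycles, then exposed to library compounds; positive kinetic calcium responses during the agonist phase mark hits, with TRH as control.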
D1 agonist – Allosteric Agonists of the Human D1 Dopamine Receptor: qHTS; D(1A) dopamine receptor (Homo sapiens), P21728; HEK293 T-REx D1 cells, calcium flux, agonist mode; activation, % at 2 µM; actives 1% (n = 360,000); AID 504660, 2011; further: 0% is about no effect
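Tetracycline-induced HEK293 TREx D1 cells, force-coupled to calcium signalling, were dye-loaded with a no-wash calcium kit. Compound was pin-added after a 10 s baseline. Fluorescence was read kinetically at 1 cycle/s for 180 s, with calcium rises flagged as agonism.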
D1 antagonist – Antagonist of Human D 1 Dopamine Receptor: qHTS; D(1A) dopamine receptor (Homo sapiens), P21728; activity change, negative = inhibition, % at 10 µM; HEK293 TREx D1 cells, calcium flux, dopamine EC80; stronger effect = lower value; actives 3.2% (n = 360,000); in the data active means activity change below about -30%; further: on the % scale 0 is the no-effect control and ±100 the full control effect
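Kinetic fluorescence of a calcium dye serves as the read-out. D1-expressing Hek293 Trex cells, induced overnight at 30 C, are exposed to compound for 180 s before an EC80 dopamine addition, then read 180 s further.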
TRHR enhancer – qHTS for Small Molecule Agonists and Allosteric Enhancers of Human TRH Receptor: Primary Screen for Enhancers; TRHR cells, fluo-8 calcium fluorescence, EC20 TRH enhancement; enhancement, % at 2 µM; actives 0.66% (n = 360,000); AID 493056, 2011; in the data active means enhancement above about 30%; further: 0% is about no effect
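Enhancer read-out: after compound pinning and an initial kinetic agonist-mode read, an EC20 of TRH (10 nM final) was injected and fluo-8 calcium signal (Ex 480/Em 530) followed at 1 s/cycle for 100 cycles in TRHR-expressing cells.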
D1 potentiator – Potentiators of Human D1 Dopamine Receptor: qHTS | potentiation, % at 10 µM | actives 0.036% (n = 360,000) | HEK293 TREx D1 cells, calcium flux, dopamine EC20 potentiation | D(1A) dopamine receptor (Homo sapiens), P21728; in the data active means potentiation above about 30%; further: 0% is about no effect
Active calls of the source: *; nt = no result shown; ! = not confirmed by another sample. Unless noted, no stated cut-off is given here; in the data, active means activation above about 30%; inactive means the rest.

SMILES	TRHR ag	D1 agonist	D1 antagonist	TRHR enhancer	D1 potentiator
Cc1ccc(NC(=O)C2CCN(S(=O)(=O)c3ccc4c(c3)NC(=O)C(C)S4)CC2)c(C)c1 (stereo unspecified)	1	8	-40*	-5	1
c1ccc(-c2nc(N3CCCCCC3)c3ccccc3n2)nc1	0	-2	4	-4	3
CCCN(CCC)c1nc(-c2ccccc2F)nc2ccccc12	0	39*	3	-2	0
COc1ccc(NC(=O)C(OC(=O)CNC(=O)c2ccccc2)c2ccccc2)cc1F (stereo unspecified)	1	0	-6	2	5
Cn1nc(-c2ccc(C(=O)Nc3cccc(Cl)c3)cc2)c2ccccc2c1=O	0	0	-37*	-4	-6
CN(CC(=O)Nc1ccccc1Cl)CC(=O)c1c(N)n(Cc2ccccc2)c(=O)n(C)c1=O	0	2	-32*	4	9
CCc1ccccc1OCCSc1nnc(-c2cc(OC)c(OC)c(OC)c2)o1	0	7	-6	1	-2
Cc1cc(C)c(NC(=O)CSc2ccc(-c3ccccn3)nn2)c(C)c1	0	2	-48*!	-2	-5
O=S(=O)(NCc1c(Cl)cccc1Oc1ccccc1)c1ccc(F)cc1	4	29	-34*	-6	-4
O=S(=O)(/N=C(/Nc1ccccc1F)c1ccccc1)c1ccccc1	0	2	0	-4	-4
CC(C)CC(=O)Nc1nnc(S(=O)(=O)N2CCc3ccccc32)s1	0	0	-46*!	7	-3
COc1cccc(NC(=O)Nc2nc(SC(C)(C)C)ns2)c1	5	30	-40*	-10	-8
CC(C)c1cc(C(=O)NC(C)c2ccccc2)no1 (stereo unspecified)	-1	0	11	11	0
CC(C)CCC1(CCNC(C)c2cccs2)CCOC(C)(C)C1 (stereo unspecified)	0	3	-36*	4	-1
CC(C)CN(CC(C)C)S(=O)(=O)N1CCC(C(=O)NCc2cccnc2)CC1	-2	2	21	7	4
CC(C)(C)c1ccc2c(c1)N(CC(=O)O)C(=O)CO2	0	3	2	5	-8
COC(=O)c1nn(-c2cccc(C(F)(F)F)c2)c(=O)cc1Sc1ccccn1	-1	0	3	39*	-4
CC(=O)N1N=C(c2cccc([N+](=O)[O-])c2)OC1(C)CC(=O)Nc1ccccc1 (stereo unspecified)	0	2	-77*	11	-10
Cc1occc1C(=O)N/N=C/c1cnn(C)c1C	0	1	-40*	-4	-13
COc1ccc(CNC(=O)Cn2nc(N3CCN(c4ccccc4)CC3)ccc2=O)c(OC)c1	-1	1	32	-3	0
COc1cc2c(cc1OC)-c1n[nH]c(=S)n1C(C)(C)C2	-1	0	-59*	0	-12
CCN(C(=O)C1CCN(S(=O)(=O)c2ccc3c(c2)CCCN3C(=O)C2CCC2)CC1)c1cccc(C)c1	-1	3	3	-4	1
Cc1ccc(NC(=O)CSc2nnc3[nH]c(=O)cc(-c4ccccc4)n23)cc1Cl	0	3	nt	1	0
Cc1c(/C=N/NC(=O)C(NC(=O)c2ccc3c(c2)OCO3)C(C)C)c2ccccc2n1C (stereo unspecified)	6	-1	-15	32*	0
Cc1nn2c(-c3cccc(NC(=O)c4ccco4)c3)nnc2c2ccccc12	-1	0	3	13	2
SMILES	TRHR ag	D1 agonist	D1 antagonist	TRHR enhancer	D1 potentiator
CC(OC(=O)c1ccc2c(=O)n3c(nc2c1)CCCCC3)C(=O)Nc1ccc(F)cc1Cl (stereo unspecified)	0	0	-37*	1	-4
CCN(Cc1nc(-c2cccc(C)c2)no1)C(=O)c1ccc2c(c1)OCO2	-1	35*	7	6	nt
CCOC(=O)N1CCN(c2cc(=O)n(Cc3ccc(F)cc3)c(=O)[nH]2)CC1	1	1	-37*	2	-2
CC(C)(C)C(=O)NC(=S)NNC(=O)c1sc2ccccc2c1Cl	-2	446*	46	4	56*
COc1ccc(C(=O)/C=C/c2ccc(N(C)C)cc2)c(OC)c1	127*	295*	4	8	-5
Cc1cc(/C=N/NC(=O)c2ccncc2)c(C)n1-c1ccccc1	-1	2	-2	-6	-5
Cc1ccc(-n2nc3c(c2NC(=O)c2ccc4c(c2)OCO4)CS(=O)C3)c(C)c1 (stereo unspecified)	0	1	-52*	-14	2
O=C(Nc1ccccc1)c1ccc2c(c1)CCN2S(=O)(=O)c1ccccc1	1	10	-32*	1	-2
COc1ccc(C2C(=O)N(C3CCC(C)CC3)CC(=O)N2CCc2ccccc2)cc1OC (stereo unspecified)	0	-4	-29	2	0
OCCn1c(-c2ccc(F)cc2)csc1=Nc1ccccc1	0	6	-31*	1	-8
O=C(NCCc1ccccc1Cl)c1ccc(Cn2c(=O)c3cccn3c3cccnc32)cc1	0	3	-13	-1	1
COc1ccc(OC)c(CCNC(=O)Cn2nc(C)c3c(C)n(-c4ccc(C)cc4)nc3c2=O)c1	-1	2	1	-2	-3
CC(=C/c1ccccc1)/C=N/n1c(C)n[nH]c1=S	0	2	-22	32*	-5
COC(=O)c1c(Oc2ccc(Br)cc2)nnc(-c2ccccc2)c1-c1ccccc1	2	5	-1	-6	0
CC(C)Nc1nc(NC(C)C)nc(OCCOC(=O)c2ccccc2)n1	-1	-1	-5	-2	0
Cc1onc(-c2ccccc2)c1C(=O)OCC(=O)Nc1ccc(C#N)cc1	0	10	-31*	-7	-2
COc1ccc(NC(=S)Nc2cccc(C(F)(F)F)c2)c(C)c1	0	2	nt	-7	-4
COC(=O)C1=C(C)NC(=O)NC1c1cn(-c2ccccc2)nc1-c1ccc(OC)c(Br)c1 (stereo unspecified)	1	7	0	-2	1
Cc1ccc(C)c(N2CCN(CCCNC(=O)Cn3cc4c(n3)CCCCC4)CC2)c1	3	33*	-12	-11	-5
COc1cc(NC(=O)C(CC(C)C)N2Cc3ccccc3C2=O)cc(OC)c1 (stereo unspecified)	0	1	-10	3	0
CCc1nnc(SCc2nc(-c3ccccc3Cl)oc2C)c2cc3sc(C)cc3n12	0	0	-8	6	-1
COc1ccc(C2=C/C(=C\c3ccccc3OC(C)=O)C(=O)O2)cc1	19	54*	-10	-1	2
CCc1cccc(C)c1NC(=O)CN1C(=O)C2(SCC(=O)N2c2cc(C)cc(C)c2)c2ccccc21 (stereo unspecified)	0	3	-6	-3	-3
CCCC(O)(CCN1CCCCC1)c1ccc(OCC)cc1 (stereo unspecified)	0	3	-10	-2	-2
